# Screens (PubChem)
# Hits are enriched below; roughly 4.1% of the tested compounds scored in any of these assays.
# Peg3 prom inh: inhibitors of Peg3 promoter; HeLa PEG-Prom luciferase reporter, luminescence, overnight; inhibition, % at 20 µM; hit rate 1.7% among 360,000; AID 588405;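 active = inhibition of at least 50% at 20 µM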
# TRPM1 prom inh: MITF TRPM1 promoter inhibition in SK-MEL-5 cells; SK-MEL-5 TRPM1 promoter luciferase, 24 h; inhibition, % at 12.5 µM; hit rate 0.83% among 330,000;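 active = mean inhibition across replicates of 60% or more, whatever share of single replicates reaches that level; inconclusive = some that reach 60%, reason not given; inactive = mean inhibition across replicates below 60%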
# TROY NFkB inh: blocks TROY-dependent signaling in reporter cells; Q293 LMP1-TROYcd NF-kB luciferase reporter, 4 h; inhibition, % at 10 µM; hit rate 0.98% among 360,000;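 active = compounds whose plate-normalised and pattern-corrected inhibition of the luciferase reporter signal at the single screening dose is 50% or more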
# TWEAK Fn14 block: TWEAK-Fn14 signaling inhibition; inhibition, % at 10 µM; hit rate 2% among 360,000; TWEAK-stimulated Fn14 reporter cells, luciferase luminescence, 8 h; in the data active = inhibition above about 50%
# LMP1 NFkB inh: Epstein-Barr LMP1 NF-kappaB reporter inhibition; hit rate 0.69% among 350,000; LMP1-induced NF-kappaB luciferase reporter cells, luminescence; inhibition, % at 12.5 µM; AID 504558; in the data active = inhibition above about 41%; inconclusive = no clear call, values can overlap the other calls
# Shn3 inh set2: reduces Shn3 3'UTR luciferase signal in osteoblasts; Clone20 osteoblast Shn3 3'UTR firefly luciferase, 24 h; inhibition, % at 12.5 µM; hit rate 0.52% among 360,000; AID 588674;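 active = mean inhibition of at least 75% with every replicate also reaching 75%; inconclusive = mean inhibition at least 75% but some replicate below; inactive = mean inhibition below 75%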
# Numbers stand for hits; n = inactive; u = inconclusive; x = no result shown.
SMILES,Peg3 prom inh,TRPM1 prom inh,TROY NFkB inh,TWEAK Fn14 block,LMP1 NFkB inh,Shn3 inh set2
COc1ccc(/C=N/OCC(=O)Nc2cc(C)on2)cc1OC,n,n,n,n,n,n
COC(=O)C[C@@H]1C[C@@H]2c3cc(NC(=O)NC4CCCCC4)ccc3O[C@@H]2[C@H](CO)O1,n,x,n,n,n,n
COc1cc(/C=N/O)ccc1Oc1ccc([N+](=O)[O-])cc1[N+](=O)[O-],n,n,n,n,n,n
COc1ccc(CNc2cc(C)nc3ccc(OC)cc23)cc1,n,n,n,n,n,n
COc1cc(NC(=O)CCCNC(=O)c2ccc(Cl)cc2)cc(OC)c1OC,n,n,n,n,n,n
COc1ccc(C2c3ccc4ccccc4c3Oc3ncn(CCCO)c(=N)c32)cc1OC (stereo not drawn),n,n,n,n,n,n
COc1ccc(NC(=O)COc2cccc3c2OC(C)(C)C3)c(OC)c1,n,n,n,n,n,n
COc1ccc(CNC(=O)[C@@H](C)NC(=O)C2CCN(C(=O)[C@@H](N)CCSC)CC2)cc1,n,n,n,n,n,n
O=C1N=C(N2CCN(c3ccccc3)CC2)S/C1=C\c1cn[nH]c1-c1ccccc1,n,n,n,n,n,n
CN(C)c1ccc(S(=O)(=O)N2CCCCC2)cc1NC(=O)C1=COCCO1,n,n,n,n,n,n
CC(=O)Nc1ccc(S(=O)(=O)NCCC(=O)NCCCc2ccccc2)cc1,n,n,n,n,n,n
Cc1ccc2nc(-c3cccc(N)c3)[nH]c2c1,n,n,n,61,n,n
O=S(=O)(c1ccccc1)c1ncc(C(F)(F)F)cc1O,n,n,n,n,n,n
CC[N+]1=C(C)C(C)(C)c2cc(C)ccc21,n,n,n,69,n,89
CCc1nc2ccc(C(=O)N(C)Cc3ccco3)cn2c1N(C)Cc1ccc(OC)cc1,n,x,n,n,x,n
O=C(NCCc1ccc(Cl)cc1)C1CCC(CNc2nc(=S)[nH]c3ccccc23)CC1 (stereo not drawn),n,76,n,n,n,n
Cc1ccc2c(n1)sc1c(-c3ccc(Br)cc3)c(C#N)c(N)nc12,56,n,n,n,n,n
COc1ccc(Cl)cc1NC(=O)CC1S/C(=N/N=C2CCCCCC2)NC1=O (stereo not drawn),n,n,n,n,n,n
COc1cc(C(=O)Oc2ccccc2/C=N/NC(=O)c2ccc(C)c(Cl)c2)cc(OC)c1OC,n,n,n,n,56.9,n
COc1ccc(CC(=O)Nc2ccc(S(=O)(=O)N3CCCC3)cc2)c(OC)c1,n,n,n,n,n,n
CC(=O)N1CCN(c2nnc(-c3ccc(C)cc3)c3ccccc23)CC1,n,n,52,n,n,n
COc1ccccc1CNC(=O)Nc1nc(C(N)Cc2ccc(Cl)cc2)cs1 (stereo not drawn),94,x,n,n,x,n
CC(C)C[C@@H](CO)N(Cc1ccccc1)S(=O)(=O)N(Cc1ccccc1)[C@H](CO)CC(C)C,83,n,52,n,n,u
COC(=O)c1ccc2cn[nH]c2c1,n,x,n,n,n,n
OCC1OC(n2cnc3c(NCc4ccco4)ncnc32)C(O)C1O (stereo not drawn),87.1,u,n,n,n,u
SMILES,Peg3 prom inh,TRPM1 prom inh,TROY NFkB inh,TWEAK Fn14 block,LMP1 NFkB inh,Shn3 inh set2
O=C(OCC(=O)N1CCN(C(=O)c2ccco2)CC1)c1cc(-c2ccc(F)cc2)nc2ccccc12,n,n,n,52,n,n
Cc1cc(Cl)c(S(=O)(=O)N2CCCCCC2)cc1OCC(=O)NC1CCCCC1,n,n,n,n,n,n
COc1ccc(-n2ncc3c(NCCN4CCOCC4)ncnc32)cc1,n,n,53.4,59.3,n,n
COC(=O)[C@@]12CCCCN1[C@H](c1ccc(-c3cc(C(C)=O)cs3)cc1)[C@H]1C(=O)N(C)C(=O)[C@H]12,74,n,n,n,n,n
Cc1ccc(S(=O)(=O)N2[C@@H](c3ccc(C(C)(C)C)cc3)C(C(=O)O)=CC[C@H]2c2ccc(C(C)C)cc2)cc1,n,n,87,94,n,n
Cc1ccc(-c2ccc(/C=C3\C(=O)ON=C3c3ccccc3)o2)c([N+](=O)[O-])c1,97,n,n,n,n,91
COc1cccc(C(=O)Nc2ccc(-c3nc4ccccc4o3)c(O)c2)c1,n,n,n,n,n,n
CN(C)c1cc(O)c(C(=S)Nc2ccccc2)c(N(C)C)c1,n,n,n,n,n,n
CCCN(CCC)C1=CC(=[N+]2CCCC2)CC(C)(C)C1,n,73,n,n,n,n
CN=c1scc(-c2ccccc2F)n1/N=C/c1ccc(O)c(O)c1O,n,85.6,91.9,98.7,n,88.4
CN(Cc1ccccc1)C(=O)CN1C(=O)NC(C)(c2ccc(Cl)cc2)C1=O (stereo not drawn),n,n,n,n,n,n
CN(C(=O)CCc1nc2ccccc2c(=O)[nH]1)C1CCS(=O)(=O)C1 (stereo not drawn),n,x,n,n,n,n
Cc1nnsc1C(=O)N/N=C/c1ccc2ccccc2c1O,n,69,n,54,48,n
CCCn1c(CN(C)Cc2ccccc2)nc2c1c(=O)n(C)c(=O)n2C,n,n,n,n,n,n
COc1ccc(CNC(=O)C(OC(=O)c2ccco2)c2ccc(F)cc2)cc1 (stereo not drawn),n,n,n,n,n,n
N#Cc1c(N2CCCC(O)C2)nc(N)c2c(N)nc3c(c12)CC(=O)N3C12CC3CC(CC(C3)C1)C2 (stereo not drawn),n,n,n,76,n,n
CC(=O)c1cccc(NC(=O)CN2CCc3cc4c(cc3C2C)OCCCO4)c1 (stereo not drawn),n,n,n,n,n,n
CCn1c(SCC(=O)N/N=C/c2ccc(OC)c(OC)c2)nc2ccccc21,n,n,n,n,n,n
Cc1cccc(NS(=O)(=O)c2ccc(NC(=O)CN(c3cc([N+](=O)[O-])ccc3C)S(C)(=O)=O)cc2)c1,59,n,n,n,n,n
Cc1onc(-c2ccccc2Cl)c1C(=O)Nc1nnc(-c2ccc(Cl)cc2Cl)s1,n,n,n,n,n,n
c1ccc2cc(Sc3ncnc4c3oc3ccccc34)ccc2c1,n,n,n,n,n,n
O=c1cc(CN2CCN(c3ccccc3F)CC2)c2ccccc2o1,n,x,n,n,x,n
CCN1C(=O)c2ccccc2S(=O)c2ccc(C(=O)NCc3ccc(OC)cc3)cc21 (stereo not drawn),n,n,n,n,n,n
Cc1c(N=Nc2c(-c3ccc([N+](=O)[O-])cc3)[nH]n(C(N)=S)c2=O)cccc1[N+](=O)[O-],n,62,n,70,n,n
Cc1ccccc1NC1=NC(=S)N(c2ccccc2)C12CCCCC2,n,n,62,n,n,n
SMILES,Peg3 prom inh,TRPM1 prom inh,TROY NFkB inh,TWEAK Fn14 block,LMP1 NFkB inh,Shn3 inh set2
CC(C)(C)n1ncc2c(=O)n(CC(=O)NCc3ccccc3)cnc21,n,n,n,84,n,n
O=C(Cn1nnc(-c2ccccc2)n1)N/N=C/c1cc([N+](=O)[O-])ccc1O,n,n,n,n,n,n
COC(CNC(=O)C(=O)Nc1cc2c3c(c1)CCN3C(=O)CC2)OC,n,n,n,n,n,n
NC(N)=N/N=C(\N=Nc1ccccc1)c1ccc(Cl)cc1,89.6,n,n,n,n,n
Cc1cc(Br)cn2c(Cc3ccsc3)c(-c3ccco3)nc12,n,x,n,51,x,n
Oc1ccc(C[C@@H]2CNC(=S)N2CCc2cc(C(F)(F)F)cc(C(F)(F)F)c2)cc1,n,n,n,n,n,n
